# The list is not random: actives were taken first. Their share in the collection is about 6.5%.
# Marburg entry inh – blocks Marburg virus binding to or entry into cells; Marburg virus pseudotyped entry inhibition, cell reporter; Potency, µM (highest dose often 37.8 µM), inactives show top-dose activity change, negative = inhibition, most hits filed as inhibitors; 300,000 tested, 1.8% active; AID 540276; calls by dose curve; tested in HEK293 cells; note: potency is the fitted concentration of half-maximal effect
# VACV Venus inh – inhibitors of vaccinia virus (Venus reporter); Vaccinia virus Venus reporter expression, fluorescence; Potency, µM (top dose mostly 36.5 µM), without a hit: top-dose activity change, negative = inhibition, usual class: inhibitors; 330,000 tested, 0.46% active; AID 720580; calls by dose curve; tested in A549 cells; note: potency is the fitted concentration of half-maximal effect; nearly all actives have a fitted effect of over 30% in size
# HCMV inh – blocks human cytomegalovirus replication | HFF cells, HCMV-luciferase reporter, 72 h; active compounds read low | 410,000 tested, 4.5% active | activity change, negative = inhibition, % at 57.5 µM | AID 1259415; in the data active = activity change below about -60%; inconclusive = no clear call, values can overlap the other calls; inactive = above about -39%
#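 Compounds were evaluated in HFFs infected with an HCMV luciferase reporter virus (MOI 1 PFU/cell). Luciferase in lysates collected 72 h post infection served as the replication measure.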
# VACV mCherry inh – inhibitors of vaccinia virus infection (mCherry reporter signal); 310,000 tested, 0.63% active; AID 720579; Vaccinia virus mCherry reporter infection, fluorescence; Potency, µM (top dose mostly 36.5 µM), for the others: top-dose activity change, negative = inhibition, hits mostly inhibitors; calls by dose curve; tested in A549 cells; note: potency is the fitted concentration of half-maximal effect; nearly all actives have a fitted effect of over 35% in size
# LASV entry inh – Lassa virus entry inhibition; Potency, µM (doses to about 37.9 µM), without a hit: at the highest dose activity change, negative = inhibition, hits mostly inhibitors; Lassa virus pseudotype entry inhibition, cell reporter; 300,000 tested, 1.2% active; calls by dose curve; tested in HEK293 cells; note: potency is the fitted concentration of half-maximal effect; nearly all actives have a fitted effect of over 50% in size
# FMDV antiviral – blocks foot and mouth disease virus. FMDV antiviral cell-based qHTS. Potency, µM (series often up to 57.9 µM), for inactives: at the highest dose activity change, negative = inhibition, usual class: inhibitors. 410,000 tested, 1.2% active; calls by dose curve; tested in HEK293T cells; note: read-out not given here; potency is the fitted concentration of half-maximal effect; nearly all actives have a fitted effect of over 45% in size
# Starred values were filed as active, the others as inactive; i = inactive; ? = inconclusive; / = not tested or not shown; + = active, no number; ! = not confirmed by another sample; [ ] = dose if it differs, or a comment. % is set by controls: 0 for no effect and ±100 for the full control effect.
SMILES,Marburg entry inh,VACV Venus inh,HCMV inh,VACV mCherry inh,LASV entry inh,FMDV antiviral
CCn1cc(C(=O)NCCN(CC(C)C)CC(C)C)c(=O)c2cc(S(=O)(=O)N(C)C3CCCCC3)ccc21,6%[46.1 µM],0%,12,-9%,23%[46.1 µM],-1%
Cc1cccc(NCC(=O)N/N=C\c2ccc[nH]2)c1,7.1µM*,8%,19,?,?,0%
O=C(NC1CCCCC1)OC[C@@H]1CSCCS(=O)(=O)N1,/,/,-5,/,?,/
Nc1cc(Nc2ccccc2)ccn1,-26%[46.1 µM],-14%,-25,?,0%,-17%
Cc1cc(-c2ccc(C(C)C)c(S(=O)(=O)N3CCOc4ccccc43)c2)on1,3.2µM*,-4%,-64*,-15%,?,?
CN(C)CCN(C)Cc1ccccc1Sc1cccc2ccccc12,?,?,-75*,13µM*,?,?
CCS(=O)(=O)c1ncc(Cl)c(C(=O)Nc2ccc(S(=O)(=O)N(C)c3ccccc3)cc2)n1,11µM*,14µM*!,-101*,-28%,?,22µM*
O=C1CN(C(=O)c2cccc(Br)c2)C(c2ccccc2)c2cc(Cl)ccc2N1 (stereo unspecified),/,-6%,-63*,-11%,?,-14%
CCOC(=O)c1[nH]c(C)c(C(=O)OCc2ccccc2F)c1C,?,?,-19,?,5.6µM*,4%
CC1CCCN(C(=O)CN2CCC(c3nc4ccc(Cl)cc4[nH]3)CC2)C1 (stereo unspecified),/,/,3,/,/,-27%
COc1ccc(/C=C2/CSC/C(=C/c3ccc(OC)c(OC)c3)C2=O)cc1OC,3.5µM*,?,-101*,2.5µM*,3.2µM*,3.5µM*
COc1ccc(Br)cc1Cn1nnc(C(=O)Nc2ccc(C)cc2C)c1N,?,-22%,-74*,?,7%[46.1 µM],-4%
CCN(CC)S(=O)(=O)c1cc(NC(=O)c2ccc(-n3cncn3)c([N+](=O)[O-])c2)ccc1C,?,?,-84*,-19%,?,13µM*
CC(C)Oc1ccc(C(=O)NCC2Cc3cc(Cl)cc(-c4ncccn4)c3O2)cc1 (stereo unspecified),/,-10%,/,-14%,/,-2%
Cc1cccc(OCC(=O)Nc2cc(-c3nc4cc(Cl)ccc4o3)ccc2C)c1,/,?,/,-13%,/,/
COc1ccc(CNCc2c(O)c(Cl)cc3c(C)c(C)c(=O)oc23)c(OC)c1,-17%,-6%,-70*,-14%,12%,-13%
Cc1c(C)n(C)c2ccc(C(=O)NCCCN3CCCCC3C)cc12 (stereo unspecified),/,-6%,+!,-5%,2%[46.1 µM],-2%
COc1ccc(C=CNC(=O)c2ccc(OC)cc2)cc1,18%[14.2 µM],/,/,/,/,/
Cc1cc(C)c(CN2CCN(C(=O)Cn3cnc(C(=O)Nc4ccc(C)c(C)c4)n3)CC2)c(C)c1,-4%,?,-102*,-22%,/,?
NC(N)=NC(N)=Nc1ccc2ccccc2c1,/,/,-69*,/,/,-7%
CCc1ccc(NS(=O)(=O)c2c(C)nc3sc(CC)nn3c2=O)cc1,?,-12%,13,?,0%[46.1 µM],?
O=[N+]([O-])c1cc(S(=O)(=O)N2CCCC2)ccc1N/N=C/c1ccccn1,?,-14%,27,-18%,6%,-15%
CS/C(Nc1cc(Cl)ccc1Cl)=C(/C#N)C(=O)c1ccco1,?,-18%,97,-24%,5µM*,?
CCC1(C)Cc2c(sc3nc(SC)nc(NCCN(C)C)c23)CO1 (stereo unspecified),?,/,-108*,/,-11%,-14%
COc1ccc(N2CCN(C(=O)Cc3ccc(C)cc3)CC2)cc1,2%,-14%,-15,-19%,0%,-17%
SMILES,Marburg entry inh,VACV Venus inh,HCMV inh,VACV mCherry inh,LASV entry inh,FMDV antiviral
CCCS(=O)(=O)NCc1c(C)ncc2c1CCN(C(=O)c1cccc(Cl)c1F)C2,/,-7%,/,-8%,/,?
CC(C)(C)c1ccc(S(=O)(=O)N2CCC(c3ccncc3)CC2)cc1,/,-29%,-83*,?,?,?
CC(/C=N/NC(=O)c1cc(-c2ccncc2)nc2ccccc12)=C\c1ccco1,2.9µM*,?,/,?,-49%[14.3 µM],-26%
NC(=O)c1ccsc1NC(=O)COC(=O)Cc1ccsc1,3%,-19%,-31,-13%,-2%,-19%
COc1cc(C(=O)Nc2ccc(N(C)C)cc2)cc(OC)c1OC,-11%,-12%,64,-1%,-13%,64%
CSCCC(NC(=O)c1ccccc1)C(=O)N1CCN(C(c2ccccc2)c2ccccc2)CC1 (stereo unspecified),-28%,?,-19,?,14µM*,?
CCc1c(C)nc(SCC(N)=O)c(C#N)c1C,8%,-6%,-64*,-1%,8%,/
C=CCSc1nccc(-c2nn(-c3ccc(C)cc3)ccc2=O)n1,?,-8%,-17,-17%,3.2µM*,-10%
Cc1cccc(C(=O)N=c2c(C#N)cc3c(=O)n4cccc(C)c4nc3n2Cc2ccco2)c1,14µM*!,-12%,-31,-11%,3%,6%
Cc1nnc2c(SC(C)C)nc3ccccc3n12,/,/,-82*,/,/,-1%
O=C(O)CCCOc1ccc(Cl)cc1Cl,/,?,-30,+!,/,-25%
COc1ccc(OCC(=O)N/N=C(\C)c2ccc(-n3ccnc3)cc2)cc1,4%,-3%,6,-17%,-21%,-8%
COc1ccccc1-c1cnn(C(C)(C)C(=O)NCc2ccccc2Br)c1,/,/,11,/,/,/
C[C@H]1[C@@H](NS(=O)(=O)c2cccs2)CC[C@@]23CCCN2C(=O)CCC[C@@H]13,/,/,3,/,/,/
Cc1ccccc1C(=O)Nc1ccc2c(c1)OCCO2,/,/,-14,/,/,-21%
COc1ccc(/C=C/c2ccc3ccccc3[n+]2C)cc1OC,/,?,/,-16%,/,57%
Oc1ccc2ccccc2c1N=Nc1ccc(F)cc1,-2%,3%,33,-5%,-22%,3%
Cc1ccc(OCC(=O)Nc2ccc(S(=O)(=O)N3CCCCC3)cc2)c([N+](=O)[O-])n1,-12%[46.1 µM],-10%,-5,i,-4%[46.1 µM],-24%
Cc1cc(Br)cc2c(C(=O)Nc3c(C)n(C)n(-c4ccccc4)c3=O)cc(-c3cccs3)nc12,6.5µM*,-18%,-63*,-1%,?,/
